Assay results reported in PubChem BioAssay (NCI).
About 83,000 compounds went through this panel and 20% of them were active in at least one assay; those are over-represented in the sample as a whole.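 Results are percent growth after 48 hours of single-concentration exposure. 100 means growth as in untreated cells, lower positive values show inhibition; negative values down to -100 show cell death.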 Calls of active or inactive are those of the source. The calls were made as follows: active = growth percent below 10; inactive = the rest.

Key:
Assay in all cases: NCI-60 one-dose screen, 48 h (100 = growth as untreated, 0 = no growth, -100 = all killed)
SR leukemia = conditions: 10 µM unless noted
RPMI-8226 leukemia = conditions: 10 µM unless noted
OVCAR-8 ovarian = conditions: 10 µM unless noted
OVCAR-5 ovarian = conditions: 10 µM unless noted
OVCAR-4 ovarian = conditions: 10 µM unless noted
SK-OV-3 ovarian = conditions: 10 µM unless noted
IGROV1 ovarian = conditions: 10 µM unless noted
OVCAR-3 ovarian = conditions: 10 µM unless noted
HS 578T breast = conditions: 10 µM
NCI/ADR-RES ovarian = conditions: 10 µM unless noted
T-47D breast = conditions: 10 µM unless noted
BT-549 breast = conditions: 10 µM unless noted
MDA-MB-435 melanoma = conditions: 10 µM unless noted
SW-620 colon = conditions: 10 µM unless noted
MCF7 breast = conditions: 10 µM unless noted
HCT-116 colon = conditions: 10 µM unless noted
HCC-2998 colon = conditions: 10 µM
KM12 colon = conditions: 10 µM unless noted

Measured: growth

Cc1cc(N(CCNc2ccnc3cc(Cl)ccc23)Cc2ccc3c(c2)OCO3)nc(N2CCN(C)CC2)n1
inactive: OVCAR-8 ovarian 20.3% | OVCAR-5 ovarian 97.2% | OVCAR-4 ovarian 36% | SK-OV-3 ovarian 67.4% | IGROV1 ovarian 51.7% | OVCAR-3 ovarian 26.5% | HS 578T breast 34.4% | NCI/ADR-RES ovarian 40.9% | BT-549 breast 21.6% | MCF7 breast 15.3% | KM12 colon 62.6%
active: SR leukemia -33.4% | RPMI-8226 leukemia -42.3% | T-47D breast -36.9% | MDA-MB-435 melanoma -62.6% | SW-620 colon 2.88% | HCT-116 colon 9.43% | HCC-2998 colon -30.8%

COc1cnc2c(c1)C(=O)c1c-2n(CCCN2CCC(O)CC2)c(=O)c2cc(Cl)ccc12
active: SR leukemia -16.9% | RPMI-8226 leukemia 8.25% | SW-620 colon -32.1% | MCF7 breast 0.872% | HCT-116 colon -60%
inactive: OVCAR-8 ovarian 46.1% | OVCAR-5 ovarian 101% | OVCAR-4 ovarian 70% | SK-OV-3 ovarian 27.8% | IGROV1 ovarian 55.6% | OVCAR-3 ovarian 80.9% | HS 578T breast 86.7% | NCI/ADR-RES ovarian 28.3% | T-47D breast 42.8% | BT-549 breast 46.9% | MDA-MB-435 melanoma 76.1% | HCC-2998 colon 51.5% | KM12 colon 45%

O=c1[nH]c(N2CCOCC2)nc2scc(-c3ccccc3)c12
inactive: SR leukemia 102% | RPMI-8226 leukemia 97.7% | OVCAR-8 ovarian 96.2% | OVCAR-5 ovarian 104% | OVCAR-4 ovarian 101% | SK-OV-3 ovarian 88% | IGROV1 ovarian 101% | OVCAR-3 ovarian 110% | HS 578T breast 102% | NCI/ADR-RES ovarian 98.1% | T-47D breast 80.7% | BT-549 breast 92.4% | MDA-MB-435 melanoma 91.7% | SW-620 colon 110% | MCF7 breast 92.2% | HCT-116 colon 98.3% | HCC-2998 colon 106% | KM12 colon 97.6%

CC(C)(C)c1ccc(Cn2cc(CSc3nc4ccccc4s3)nn2)cc1
inactive: SR leukemia 98.7% | RPMI-8226 leukemia 97.2% | OVCAR-8 ovarian 92% | OVCAR-5 ovarian 94.4% | OVCAR-4 ovarian 97.5% | SK-OV-3 ovarian 96.6% | IGROV1 ovarian 90.7% | OVCAR-3 ovarian 107% | HS 578T breast 93.7% | NCI/ADR-RES ovarian 92.8% | T-47D breast 73.4% | BT-549 breast 87.7% | MDA-MB-435 melanoma 106% | SW-620 colon 97.3% | MCF7 breast 91.4% | HCT-116 colon 121% | HCC-2998 colon 104%

COc1cc(C(=O)NNC(=O)c2ccc(NC(=O)CCl)cc2)cc(OC)c1OC
inactive: SR leukemia 45.8% | RPMI-8226 leukemia 97.8% | OVCAR-8 ovarian 82.2% | OVCAR-5 ovarian 170% | OVCAR-4 ovarian 88.4% | SK-OV-3 ovarian 99.1% | IGROV1 ovarian 75.1% | OVCAR-3 ovarian 62.4% | HS 578T breast 90.5% | NCI/ADR-RES ovarian 102% | T-47D breast 64.3% | BT-549 breast 66.8% | MDA-MB-435 melanoma 92.5% | SW-620 colon 65.5% | MCF7 breast 61.8% | HCT-116 colon 44.5% | HCC-2998 colon 88.7%

C=CC(=O)N(C)[C@H]1C[C@H]2OC(C)(C1OC)n1c3ccccc3c3c4c(c5c6ccccc6n2c5c31)C(=O)NC4 (some centres undefined)
inactive: OVCAR-5 ovarian 28.9% | OVCAR-4 ovarian 42.2% | IGROV1 ovarian 13.7% | T-47D breast 16.5% | SW-620 colon 10.3% | MCF7 breast 12.5%
active: SR leukemia -25.3% | RPMI-8226 leukemia -11.3% | OVCAR-8 ovarian 3.41% | SK-OV-3 ovarian -21.3% | OVCAR-3 ovarian -11.1% | HS 578T breast -14.9% | NCI/ADR-RES ovarian -1.79% | BT-549 breast -70.4% | MDA-MB-435 melanoma 6.02% | HCT-116 colon -48.4% | HCC-2998 colon -48.1% | KM12 colon 9.67%

O=C1CC(c2cccc(F)c2)c2c(n[nH]c2-c2ccc(Cl)cc2)N1 (centres undefined)
inactive: SR leukemia 89.3% | RPMI-8226 leukemia 81.8% | OVCAR-8 ovarian 85.9% | OVCAR-5 ovarian 84.7% | OVCAR-4 ovarian 95.4% | SK-OV-3 ovarian 86.4% | IGROV1 ovarian 101% | OVCAR-3 ovarian 100% | HS 578T breast 91.2% | NCI/ADR-RES ovarian 93.9% | T-47D breast 55.8% | BT-549 breast 92.4% | MDA-MB-435 melanoma 99.5% | SW-620 colon 114% | MCF7 breast 96.5% | HCT-116 colon 74.4% | HCC-2998 colon 102% | KM12 colon 91.7%

COc1cc2cc(NCc3ccc(F)cc3)nc(C)c2cc1OC
inactive: SR leukemia 22.2% | RPMI-8226 leukemia 14.2% | OVCAR-8 ovarian 51% | OVCAR-5 ovarian 53.4% | OVCAR-4 ovarian 96.7% | SK-OV-3 ovarian 75.3% | IGROV1 ovarian 59.1% | OVCAR-3 ovarian 68.2% | HS 578T breast 75.8% | NCI/ADR-RES ovarian 44.4% | T-47D breast 53.2% | BT-549 breast 29% | MDA-MB-435 melanoma 24.6% | SW-620 colon 21.8% | MCF7 breast 68.6% | HCC-2998 colon 42.3% | KM12 colon 42.3%
active: HCT-116 colon 9.34%

CCNCCNc1cc(-c2ccc(Cl)c(Cl)c2)c(C#N)c2nc3ccccc3n12
active: SR leukemia -30.9% | RPMI-8226 leukemia -39.2% | OVCAR-8 ovarian -66% | OVCAR-5 ovarian -76% | OVCAR-4 ovarian -78.4% | SK-OV-3 ovarian -94.1% | IGROV1 ovarian -70.7% | OVCAR-3 ovarian -94% | HS 578T breast -45.7% | NCI/ADR-RES ovarian -73.4% | T-47D breast -60.8% | BT-549 breast -70.5% | MDA-MB-435 melanoma -95% | SW-620 colon -67.3% | MCF7 breast -72% | HCT-116 colon -87.3% | HCC-2998 colon -87.1% | KM12 colon -86.6%

Cc1ccc(-c2cc3c(SCC(=O)Nc4cc(C(F)(F)F)ccc4Cl)nccn3n2)cc1
inactive: OVCAR-8 ovarian 33.1% | OVCAR-5 ovarian 84.7% | OVCAR-4 ovarian 38.1% | SK-OV-3 ovarian 84.3% | IGROV1 ovarian 52.7% | OVCAR-3 ovarian 82.3% | HS 578T breast 87% | NCI/ADR-RES ovarian 42.5% | T-47D breast 101% | BT-549 breast 81.2% | MDA-MB-435 melanoma 38.7% | SW-620 colon 18.2% | MCF7 breast 14.7% | HCT-116 colon 14.7% | HCC-2998 colon 19.5%
active: SR leukemia -10.2% | RPMI-8226 leukemia -12.5%

COc1cc2c3c(c1)nc(C)n3CCC2
inactive: SR leukemia 101% | RPMI-8226 leukemia 105% | OVCAR-8 ovarian 96.4% | OVCAR-5 ovarian 102% | OVCAR-4 ovarian 96% | SK-OV-3 ovarian 90.8% | IGROV1 ovarian 109% | OVCAR-3 ovarian 109% | HS 578T breast 105% | NCI/ADR-RES ovarian 103% | T-47D breast 95.8% | BT-549 breast 94.2% | MDA-MB-435 melanoma 100% | SW-620 colon 107% | MCF7 breast 99.5% | HCT-116 colon 92.8% | HCC-2998 colon 99.8% | KM12 colon 108%

Cc1sc2c(c1C)c(=O)nc1c(-c3nc4ccccc4s3)n[nH]n12
inactive: SR leukemia 88.5% | RPMI-8226 leukemia 87.9% | OVCAR-8 ovarian 97.9% | OVCAR-5 ovarian 110% | OVCAR-4 ovarian 99.6% | SK-OV-3 ovarian 91.4% | IGROV1 ovarian 94.2% | OVCAR-3 ovarian 98.2% | HS 578T breast 93.3% | NCI/ADR-RES ovarian 93.7% | T-47D breast 85.2% | BT-549 breast 101% | MDA-MB-435 melanoma 110% | SW-620 colon 104% | MCF7 breast 79.6% | HCT-116 colon 90% | HCC-2998 colon 96.3%

COc1cc2c(cc1O)c(=O)n(CCN(C)C)c1c3cc4c(cc3ncc21)OCO4
active: SR leukemia 4.06% | RPMI-8226 leukemia -30.3% | OVCAR-8 ovarian -9.58% | OVCAR-5 ovarian -1.62% | OVCAR-4 ovarian -1.86% | SK-OV-3 ovarian 3.14% | IGROV1 ovarian 0.0353% | OVCAR-3 ovarian -39.9% | NCI/ADR-RES ovarian -12.6% | T-47D breast 4.79% | BT-549 breast -15.5% | MDA-MB-435 melanoma -59.7% | SW-620 colon 1.96% | MCF7 breast 2.14% | HCT-116 colon 2.63% | HCC-2998 colon -38.6%
inactive: HS 578T breast 11.4%

COc1cc(-c2cc(-c3ccc(Nc4ccnc5cc(Cl)ccc45)cc3)nc(N3CCOCC3)n2)cc(OC)c1OC
active: SR leukemia -10.7% | RPMI-8226 leukemia -5.21% | OVCAR-8 ovarian 9.73% | OVCAR-4 ovarian -48.3% | IGROV1 ovarian 1.69% | OVCAR-3 ovarian -47.7% | HS 578T breast 3.06% | NCI/ADR-RES ovarian 9.9% | MDA-MB-435 melanoma -35% | SW-620 colon 1.68% | MCF7 breast 4.34% | HCT-116 colon -63.3%
inactive: OVCAR-5 ovarian 55.5% | SK-OV-3 ovarian 98.6% | T-47D breast 12.8% | BT-549 breast 24.4% | HCC-2998 colon 18.7%

CCCCCCCCCCCC[n+]1ccccc1
active: SR leukemia -20.7% | RPMI-8226 leukemia -39.2% | OVCAR-8 ovarian 0.812% | SK-OV-3 ovarian -1.15% | IGROV1 ovarian -37.5% | OVCAR-3 ovarian -32.9% | HS 578T breast 6.1% | T-47D breast 4.67% | BT-549 breast -37.4% | MDA-MB-435 melanoma -16.5% | MCF7 breast 5.23% | HCT-116 colon 6.26% | HCC-2998 colon 9.96% | KM12 colon -48.1%
inactive: OVCAR-5 ovarian 14.6% | OVCAR-4 ovarian 14.9% | NCI/ADR-RES ovarian 75.4% | SW-620 colon 10.7%

COC(=O)CC[C@@H](C)[C@H]1CC[C@H]2C3CC[C@@H]4C[C@@H]5CC[C@]4(C)[C@@]3(O5)[C@H](Br)[C@@H](Br)[C@]12C (some centres undefined)
inactive: SR leukemia 82.6% | RPMI-8226 leukemia 88.5% | OVCAR-8 ovarian 97.8% | OVCAR-5 ovarian 102% | OVCAR-4 ovarian 85.5% | SK-OV-3 ovarian 80.2% | IGROV1 ovarian 103% | OVCAR-3 ovarian 101% | HS 578T breast 112% | NCI/ADR-RES ovarian 103% | T-47D breast 73.7% | BT-549 breast 102% | MDA-MB-435 melanoma 93.8% | SW-620 colon 102% | MCF7 breast 87.7% | HCT-116 colon 74.2% | HCC-2998 colon 94.8%

O=C(Cn1ccnc1)Nc1ccc(-c2nc3ccccc3s2)cc1
inactive: SR leukemia 36.5% | RPMI-8226 leukemia 52% | OVCAR-8 ovarian 80.3% | OVCAR-5 ovarian 104% | OVCAR-4 ovarian 34.8% | SK-OV-3 ovarian 87.8% | IGROV1 ovarian 68.9% | OVCAR-3 ovarian 62.2% | HS 578T breast 86.9% | NCI/ADR-RES ovarian 88.2% | T-47D breast 51.4% | BT-549 breast 65.1% | MDA-MB-435 melanoma 81.6% | SW-620 colon 99.8% | MCF7 breast 61.3% | HCT-116 colon 68.2% | HCC-2998 colon 94.9% | KM12 colon 84.4%
